Hit rate of the full screen: of about 5,500 compounds, about 2,000 (36%) were called active. About 18% were inconclusive and are not listed. No stated cut-off is given here; in the data, active means normalized growth mostly below about 0.91 (no sharp cut-off); inconclusive means no clear call, values can overlap the other calls; inactive means mostly above about 0.92. This is one part of the list.
Test: chemical genetic growth profiling, strain panel (AID 1159580);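 further: tested at 20 µM; growth read once vehicle control cultures reached saturation at 30 °C; 1 = growth at the plate median or of vehicle wells; lower values mean less growth of the strain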
Conditions: growth OD

Measured: normalized growth

c1coc(CNc2ncnc3nc[nH]c23)c1
inactive: S. cerevisiae deletion strains, locus YJR075W, strain HOC1, active compounds read low 1 | S. cerevisiae deletion strains, locus YKL009W, strain mrt4, active compounds read low 1.03 | S. cerevisiae deletion strains, locus YKL068W, active compounds read low 0.979 | S. cerevisiae deletion strains, locus YKL085W, strain MDH1 (second series), active compounds read low 1.01 | S. cerevisiae deletion strains, locus YKL085W, strain MDH1, active compounds read low 1.01 | S. cerevisiae deletion strains, locus YKL160W, strain elf1, active compounds read low 1.02 | S. cerevisiae deletion strains, locus YKL190W, strain CNB1, active compounds read low 0.994 | S. cerevisiae deletion strains, locus YKR001C, strain vps1, active compounds read low 1 | S. cerevisiae deletion strains, locus YKR026C, strain gcn3, active compounds read low 0.999 | S. cerevisiae deletion strains, locus YKR091W, strain srl3, active compounds read low 0.994 | S. cerevisiae deletion strains, locus YLL001W, strain dnm1, active compounds read low 1.01 | S. cerevisiae deletion strains, locus YLL026W, active compounds read low 0.999 | S. cerevisiae deletion strains, locus YLL041C, strain sdh2, active compounds read low 0.997 | S. cerevisiae deletion strains, locus YLR027C, strain aat2, active compounds read low 1 | S. cerevisiae deletion strains, locus YLR039C, strain RIC1, active compounds read low 1.01 | S. cerevisiae deletion strains, locus YLR058C, strain SHM2, active compounds read low 1 | S. cerevisiae deletion strains, locus YLR102C, strain apc9, active compounds read low 0.989 | S. cerevisiae deletion strains, locus YLR113W, strain HOG1, active compounds read low 0.993 | S. cerevisiae deletion strains, locus YLR221C, strain rsa3, active compounds read low 0.975 | S. cerevisiae deletion strains, locus YLR258W, strain gsy2, active compounds read low 0.996 | S. cerevisiae deletion strains, locus YLR262C, strain YPT6 (second series), active compounds read low 0.977 | S. cerevisiae deletion strains, locus YLR262C, strain YPT6, active compounds read low 0.981 | S. cerevisiae deletion strains, locus YLR268W, strain sec22, active compounds read low 0.97 | S. cerevisiae deletion strains, locus YLR320W, strain mms22, active compounds read low 1 | S. cerevisiae deletion strains, locus YLR330W, strain CHS5, active compounds read low 0.994 | S. cerevisiae deletion strains, locus YLR342W, strain FKS1 (second series), active compounds read low 1.02 | S. cerevisiae deletion strains, locus YLR342W, strain FKS1, active compounds read low 1.01 | S. cerevisiae deletion strains, locus YLR357W, strain rsc2, active compounds read low 0.98 | S. cerevisiae deletion strains, locus YLR370C, strain arc18, active compounds read low 0.993 | S. cerevisiae deletion strains, locus YLR371W, strain rom2, active compounds read low 0.99 | S. cerevisiae deletion strains, locus YLR384C, strain iki3, active compounds read low 1 | S. cerevisiae deletion strains, locus YLR418C, strain cdc73, active compounds read low 1 | S. cerevisiae deletion strains, locus YML016C, strain PPZ1, active compounds read low 1 | S. cerevisiae deletion strains, locus YML032C, strain rad52, active compounds read low 0.993 | S. cerevisiae deletion strains, locus YML120C, strain ndi1, active compounds read low 0.992 | S. cerevisiae deletion strains, locus YML124C, strain tub3, active compounds read low 1 | S. cerevisiae deletion strains, locus YMR058W, strain fet3, active compounds read low 0.998 | S. cerevisiae deletion strains, locus YMR078C, strain ctf18, active compounds read low 0.994 | S. cerevisiae deletion strains, locus YMR125W, strain sto1, active compounds read low 0.974 | S. cerevisiae deletion strains, locus YMR129W, active compounds read low 0.988 | S. cerevisiae deletion strains, locus YMR205C, strain PFK2, active compounds read low 1 | S. cerevisiae deletion strains, locus YMR223W, strain ubp8, active compounds read low 1.02 | S. cerevisiae deletion strains, locus YMR231W, strain pep5, active compounds read low 0.991 | S. cerevisiae deletion strains, locus YMR263W, strain SAP30, active compounds read low 0.986 | S. cerevisiae deletion strains, locus YMR307W, strain GAS1, active compounds read low 1.11 | S. cerevisiae deletion strains, locus YNL067W, strain RPL9B, active compounds read low 0.983 | S. cerevisiae deletion strains, locus YNL071W, strain lat1, active compounds read low 0.999 | S. cerevisiae deletion strains, locus YNL128W, strain TEP1, active compounds read low 0.99 | S. cerevisiae deletion strains, locus YNL153C, strain GIM3, active compounds read low 0.991 | S. cerevisiae deletion strains, locus YNL183C, strain NPR1, active compounds read low 0.914 | S. cerevisiae deletion strains, locus YNL209W, strain ssb2, active compounds read low 0.986 | S. cerevisiae deletion strains, locus YNL233W, strain BNI4, active compounds read low 1.01 | S. cerevisiae deletion strains, locus YNL248C, strain rpa49, active compounds read low 0.989 | S. cerevisiae deletion strains, locus YNL250W, strain rad50, active compounds read low 0.995 | S. cerevisiae deletion strains, locus YNL271C, strain bni1, active compounds read low 0.988 | S. cerevisiae deletion strains, locus YNL298W, strain CLA4, active compounds read low 1 | S. cerevisiae deletion strains, locus YNL307C, strain MCK1, active compounds read low 0.995 | S. cerevisiae deletion strains, locus YNL322C, strain KRE1 (second series), active compounds read low 0.992 | S. cerevisiae deletion strains, locus YNL322C, strain KRE1, active compounds read low 0.987 | S. cerevisiae deletion strains, locus YNR049C, strain mso1, active compounds read low 0.999 | S. cerevisiae deletion strains, locus YNR052C, strain pop2, active compounds read low 0.993 | S. cerevisiae deletion strains, locus YOL006C, strain TOP1, active compounds read low 0.981 | S. cerevisiae deletion strains, locus YOL012C, strain htz1 0.989 | S. cerevisiae deletion strains, locus YOL147C, strain pex11, active compounds read low 0.999 | S. cerevisiae deletion strains, locus YOR001W, strain rrp6, active compounds read low 1.01 | S. cerevisiae deletion strains, locus YOR061W, strain CKA2, active compounds read low 1 | S. cerevisiae deletion strains, locus YOR069W, strain VPS5, active compounds read low 1 | S. cerevisiae deletion strains, locus YOR070C, strain gyp1, active compounds read low 1 | S. cerevisiae deletion strains, locus YOR080W, strain dia2, active compounds read low 0.995 | S. cerevisiae deletion strains, locus YOR083W, strain WHI5, active compounds read low 1 | S. cerevisiae deletion strains, locus YOR106W, strain vam3, active compounds read low 1 | S. cerevisiae deletion strains, locus YOR136W, strain idh2, active compounds read low 0.996 | S. cerevisiae deletion strains, locus YOR144C, strain elg1, active compounds read low 0.99 | S. cerevisiae deletion strains, locus YOR184W, strain ser1, active compounds read low 0.997 | S. cerevisiae deletion strains, locus YOR231W, strain MKK1, active compounds read low 0.998 | S. cerevisiae deletion strains, locus YOR265W, strain rbl2, active compounds read low 0.996 | S. cerevisiae deletion strains, locus YOR270C, strain vph1, active compounds read low 0.99 | S. cerevisiae deletion strains, locus YOR290C, strain snf2, active compounds read low 0.991 | S. cerevisiae deletion strains, locus YOR316C, strain cot1, active compounds read low 0.989 | S. cerevisiae deletion strains, locus YPL051W, strain arl3, active compounds read low 0.996 | S. cerevisiae deletion strains, locus YPL055C, strain LGE1, active compounds read low 0.978 | S. cerevisiae deletion strains, locus YPL078C, strain atp4, active compounds read low 1.01 | S. cerevisiae deletion strains, locus YPL106C, strain sse1, active compounds read low 0.995 | S. cerevisiae deletion strains, locus YPL240C, strain hsp82, active compounds read low 1.02 | S. cerevisiae deletion strains, locus YPL241C, strain CIN2, active compounds read low 1 | S. cerevisiae deletion strains, locus YPL256C, strain CLN2, active compounds read low 0.965 | S. cerevisiae deletion strains, locus YPR119W, strain clb2, active compounds read low 0.999 | S. cerevisiae deletion strains, locus YPR141C, strain kar3, active compounds read low 0.981 | S. cerevisiae deletion strains, locus YPR163C, strain tif3, active compounds read low 1 | S. cerevisiae deletion strains, locus YPR167C, strain met16, active compounds read low 0.99 | S. cerevisiae deletion strains, strain wtn01, active compounds read low 0.986 | S. cerevisiae strains, strain wild type, active compounds read low 0.999

Source: PubChem BioAssay AID1159580 (chemical genetic matrix, 2015)
